Data taken from PubChem BioAssay.
Entries with a potency or affinity are not part of this list. Results filed as inconclusive are left out. Calls of active or inactive are those of the source.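 The calls were made as follows, unless noted: active = a dose-response fit showing signal loss, with half-maximal concentration no higher than twice the top tested dose; inconclusive = flat fit between 30% and 70% signal loss, or poor fit; inactive = the rest.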

Test: Cryptococcus neoformans growth inhibition, dose response, Alamar Blue, cherry-picks (AID 686998;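 active = falling signal with fitted half-maximal potency no higher than twice the top valid tested dose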)
Conditions: 24 h; series mostly up to 35 µM

Structure (SMILES)	outcome
Cc1noc(C)c1NC(=O)N(C)C[C@H]1OCCCC[C@H](C)Oc2ccc(NC(=O)NC(C)C)cc2C(=O)N([C@@H](C)CO)C[C@@H]1C	inactive
COc1ccc(NC(=O)N(C)C[C@@H]2OCCCC[C@@H](C)Oc3ccc(NC(=O)Nc4ccc5c(c4)OCO5)cc3C(=O)N([C@@H](C)CO)C[C@H]2C)cc1	inactive
O=C(NC(=S)Nc1cccc(F)c1)c1cccc([N+](=O)[O-])c1	inactive
CCCC(=O)N1CCC1(C)C(=O)Nc1ccc(C)cc1 (configuration not stated)	inactive
CCCNC(C)C(=O)Nc1ccccc1C (configuration not stated)	inactive
COCCN1C(=S)N[C@@H](c2ccccc2)C(C(=O)OC)=C1C	inactive
Cc1ccccc1NC(=O)C(=O)NCCCN1CCCC1=O	inactive
Cc1ccc(S(=O)(=O)N[C@H]2C=C[C@@H](CC(=O)N3CCC(Cc4ccccc4)CC3)O[C@H]2CO)cc1	inactive
C[C@H](O)C#Cc1ccc2c(c1)O[C@H](CN(C)Cc1ccncc1)[C@H](C)CN([C@H](C)CO)S2(=O)=O	inactive
CC(C)NC(=O)Nc1ccc2c(c1)C(=O)N([C@@H](C)CO)C[C@@H](C)[C@@H](CN(C)C(=O)NC(C)C)OCCCC[C@@H](C)O2	inactive
C[C@H]1CN([C@@H](C)CO)C(=O)Cc2cc(N(C)C)ccc2O[C@@H]1CN(C)C(=O)Nc1ccc(C(F)(F)F)cc1	inactive
CO[C@H]1CN(C)C(=O)c2cc(NC(=O)C3CC3)ccc2OC[C@@H](C)N(Cc2cncnc2)C[C@H]1C	inactive
C[C@@H]1CCCCO[C@H](CN(C)C(=O)CCCN(C)C)[C@@H](C)CN([C@H](C)CO)C(=O)c2cc(NC(=O)Cc3ccccc3)ccc2O1	inactive
C[C@@H]1CCCCO[C@H](CN(C)S(=O)(=O)c2cccs2)[C@@H](C)CN([C@@H](C)CO)C(=O)c2cc(NC(=O)CCC(F)(F)F)ccc2O1	inactive
Cc1cccc(C)c1NC(=O)C1CCCN1C(=O)NCc1ccccc1 (configuration not stated)	inactive
O=C(Nc1ccccc1N1CCOCC1)c1cccc([N+](=O)[O-])c1	inactive
CCN(Cc1ccccc1)C(=O)COc1ccccc1	inactive

Test: HepG2 cell cytotoxicity, dose response, cytotoxicity control, cherry-picks, set 2 (AID 687002)
Conditions: HepG2 viability, ATP luminescence (CellTiter-Glo), 48 h; series mostly up to 26 µM

Structure (SMILES)	outcome
O=C(NCCN1CCCCC1)[C@@H]1N[C@@H]2c3ccc(-c4ccncc4)c(=O)n3C[C@@H]2[C@H]1CO	inactive
CCCC(=O)Nc1ccc2c(c1)C(=O)N(C)C[C@H](OC)[C@@H](C)CN(C(=O)c1cccnc1)[C@H](C)CO2	inactive
CC(C)CC#Cc1cnc2c(c1)C(=O)N([C@H](C)CO)C[C@H](C)[C@@H](CN(C)Cc1cccc(F)c1)O2	inactive
Cc1noc(C)c1NC(=O)Nc1ccc2c(c1)C(=O)N([C@@H](C)CO)C[C@H](C)[C@H](CN(C)CC1CCCCC1)O2	inactive
C[C@H]1CN([C@@H](C)CO)C(=O)c2ccccc2-c2ccccc2CO[C@H]1CN(C)S(=O)(=O)c1cccc(C#N)c1	inactive
COc1ccccc1CNC(=S)NCc1ccc(Cl)cc1	inactive
CC(C)NC(=O)Nc1ccc2c(c1)CC(=O)N([C@@H](C)CO)C[C@@H](C)[C@H](CN(C)C(=O)Nc1ccc3c(c1)OCO3)O2	inactive
CC(C)CC#Cc1cnc2c(c1)C(=O)N([C@H](C)CO)C[C@H](C)[C@H](CN(C)C(=O)c1cccnc1)O2	inactive
C[C@@H]1CCCCO[C@@H](CN(C)C(=O)Nc2ccc3c(c2)OCO3)[C@@H](C)CN([C@H](C)CO)C(=O)c2cc(NC(=O)Nc3cccc4ccccc34)ccc2O1	inactive
Cc1ccc(NC(=O)N2CCCC2C(=O)Nc2c(C)cc(C)cc2C)cc1 (configuration not stated)	inactive
COCCNC(=O)C[C@@H]1C[C@H]2c3cc(NC(=O)C4CCOCC4)ccc3O[C@H]2[C@H](CO)O1	inactive
COc1cccc(NC(=O)N2C[C@H](O)COC[C@H]3O[C@@H](CC(=O)NCc4ccccc4F)CC[C@@H]32)c1	inactive
C[C@H](CO)N1C[C@H](C)[C@@H](CN(C)C(=O)c2ccncc2)OCCCC[C@H](C)Oc2ccc(NC(=O)Cc3ccccc3)cc2C1=O	inactive
Cc1noc(C)c1S(=O)(=O)Nc1ccc2c(c1)C(=O)N([C@@H](C)CO)C[C@@H](C)[C@@H](CN(C)Cc1ccccc1)OCCCC[C@H](C)O2	inactive
Cc1cccc(C)c1NC(=O)CN(C)C(=O)C1CC1C (configuration not stated)	inactive
S=C(Nc1ccc(Cl)cc1Cl)Nc1ccccc1Oc1ccccc1	inactive
CC(C)NC(=O)Nc1ccc2c(c1)C(=O)N([C@@H](C)CO)C[C@H](C)[C@@H](CN(C)S(=O)(=O)c1cccs1)OCCCC[C@H](C)O2	inactive
CNC[C@@H]1OCCCC[C@@H](C)Oc2ccc(NS(=O)(=O)c3ccc(Cl)cc3)cc2C(=O)N([C@H](C)CO)C[C@H]1C	inactive
Cc1noc(C)c1S(=O)(=O)Nc1ccc2c(c1)CC(=O)N([C@H](C)CO)C[C@H](C)[C@H](CN(C)S(=O)(=O)c1cccs1)O2	inactive
CC(C)NC(=O)N(C)C[C@H]1OCCCC[C@H](C)Oc2ccc(NC(=O)c3ccccc3)cc2C(=O)N([C@@H](C)CO)C[C@@H]1C	inactive

Structure (SMILES)	outcome
Cc1cccc(-c2ccc([C@H]3[C@H](CO)N4CCCCN(C(=O)c5ccc6c(c5)OCO6)C[C@@H]34)cc2)c1	inactive
C[C@@H]1CN([C@@H](C)CO)C(=O)c2cc(NC(=O)C3CC3)ccc2O[C@H]1CN(C)CC1CCCCC1	inactive
COc1ccc(S(=O)(=O)N[C@H]2C=C[C@H](CC(=O)N3CCC(Cc4ccccc4)CC3)O[C@@H]2CO)cc1	inactive
Cc1noc(C)c1NC(=O)N(C)C[C@H]1OCCCC[C@H](C)Oc2ccc(NC(=O)NC(C)C)cc2C(=O)N([C@@H](C)CO)C[C@@H]1C	inactive
COc1ccc(NC(=O)N(C)C[C@@H]2OCCCC[C@@H](C)Oc3ccc(NC(=O)Nc4ccc5c(c4)OCO5)cc3C(=O)N([C@@H](C)CO)C[C@H]2C)cc1	inactive
O=C(NC(=S)Nc1cccc(F)c1)c1cccc([N+](=O)[O-])c1	inactive
CCCC(=O)N1CCC1(C)C(=O)Nc1ccc(C)cc1 (configuration not stated)	inactive
CCCNC(C)C(=O)Nc1ccccc1C (configuration not stated)	inactive
COCCN1C(=S)N[C@@H](c2ccccc2)C(C(=O)OC)=C1C	inactive
Cc1ccccc1NC(=O)C(=O)NCCCN1CCCC1=O	inactive
Cc1ccc(S(=O)(=O)N[C@H]2C=C[C@@H](CC(=O)N3CCC(Cc4ccccc4)CC3)O[C@H]2CO)cc1	inactive
C[C@H](O)C#Cc1ccc2c(c1)O[C@H](CN(C)Cc1ccncc1)[C@H](C)CN([C@H](C)CO)S2(=O)=O	inactive
CC(C)NC(=O)Nc1ccc2c(c1)C(=O)N([C@@H](C)CO)C[C@@H](C)[C@@H](CN(C)C(=O)NC(C)C)OCCCC[C@@H](C)O2	inactive
C[C@H]1CN([C@@H](C)CO)C(=O)Cc2cc(N(C)C)ccc2O[C@@H]1CN(C)C(=O)Nc1ccc(C(F)(F)F)cc1	inactive
CO[C@H]1CN(C)C(=O)c2cc(NC(=O)C3CC3)ccc2OC[C@@H](C)N(Cc2cncnc2)C[C@H]1C	inactive
C[C@@H]1CCCCO[C@H](CN(C)C(=O)CCCN(C)C)[C@@H](C)CN([C@H](C)CO)C(=O)c2cc(NC(=O)Cc3ccccc3)ccc2O1	inactive
C[C@@H]1CCCCO[C@H](CN(C)S(=O)(=O)c2cccs2)[C@@H](C)CN([C@@H](C)CO)C(=O)c2cc(NC(=O)CCC(F)(F)F)ccc2O1	inactive
Cc1cccc(C)c1NC(=O)C1CCCN1C(=O)NCc1ccccc1 (configuration not stated)	inactive
O=C(Nc1ccccc1N1CCOCC1)c1cccc([N+](=O)[O-])c1	inactive
CCN(Cc1ccccc1)C(=O)COc1ccccc1	inactive
